Rows were chosen to be rich in hits. Some 14% of all compounds tested hit in one or more screens of this group.
Cycloheximide cs = affects cycloheximide protein synthesis inhibition readout, counter-screen; hit rate 12% among 300,000; cell reporter, cycloheximide protein synthesis inhibition counterscreen; max response, %; AID 2314; in the data active = max response mostly above about 13%, no sharp cut-off; inactive = mostly below about 14%; note: read at 38.3 µM for the half of the compounds with a filed dose; 0% is about no effect
Shiga toxin inh = Shiga toxin inhibition; Vero cells, Shiga toxin protein synthesis inhibition reporter; inhibition, % at 38.7 µM; hit rate 9.2% among 290,000; in the data active = inhibition mostly above about 28%, no sharp cut-off; inactive = mostly below about 43%; note: 0% is about no effect
NS1 inh = inhibitors of influenza NS1 protein function. Potency, µM (top dose mostly 46.1 µM), without a hit: at the top dose activity, positive = more growth. hit rate 0.4% among 270,000. AID 2326; calls by dose curve; note: potency is the fitted concentration of half-maximal effect; actives are rising curves; nearly all actives have a fitted effect of over 50% in size
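Read-out: OD600 growth recovery of NS1-expressing budding yeast. Cells grown overnight at 30C in -URA glucose medium, washed, resuspended and diluted 1:100 in 2% galactose assay medium, pH 6.0. Same strain lacking NS1 served as positive control.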
LmPK inh = blocks Leishmania mexicana pyruvate kinase activity | Potency, µM (series often up to 57.5 µM), inactives show at the top dose activity change, negative = inhibition, usual class: inhibitors | purified LmPK, Kinase-Glo ATP luminescence, 1 h | hit rate 0.37% among 290,000 | Q27686 | AID 1721; note: potency is the fitted concentration of half-maximal effect; % is set by controls: 0 for no effect and ±100 for the full control effect
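Pyruvate kinase activity monitored as ATP production (luciferase luminescence). Conditions: 0.1 nM enzyme, 0.5 mM PEP, 0.1 mM ADP, 1 h, RT; normalized against uninhibited and no-enzyme wells.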
FBPA Giardia inh = inhibitors of Giardia lamblia fructose-1,6-bisphosphate aldolase. hit rate 0.71% among 290,000. purified Giardia FBPA. A8B2U2. Potency, µM (series often up to 59.6 µM), without a hit: top-dose activity, negative = inhibition, most hits filed as inhibitors; note: potency is the fitted concentration of half-maximal effect; % is set by controls: 0 for no effect and ±100 for the full control effect; nearly all actives have a fitted effect of over 55% in size
Target sequence (A8B2U2 whole entry, looked up): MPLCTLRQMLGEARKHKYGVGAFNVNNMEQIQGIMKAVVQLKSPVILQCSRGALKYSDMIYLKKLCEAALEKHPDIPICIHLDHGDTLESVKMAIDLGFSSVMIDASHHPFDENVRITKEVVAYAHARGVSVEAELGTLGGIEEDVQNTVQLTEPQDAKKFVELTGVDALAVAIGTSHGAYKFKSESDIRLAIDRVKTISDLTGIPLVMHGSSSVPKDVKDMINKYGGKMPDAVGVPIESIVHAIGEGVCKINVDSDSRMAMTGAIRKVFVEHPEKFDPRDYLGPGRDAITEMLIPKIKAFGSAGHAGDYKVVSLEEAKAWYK
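Giardia FBPA (40 nM reagent) was preincubated 10 min at RT with compound (up to 57.5 uM final), then substrate plus GAPDH/TPI/NAD/arsenate coupling system with diaphorase/resazurin was added; resorufin fluorescence (525/598 nm) was read after 20 min.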
* hit, by the source's call; [ ] = remark or other dose. Unless noted, calls come from the whole dose curve; as a rule, active = well fitted curve in the direction sought with a large enough effect; inconclusive = small, poorly fitted or top-dose-only effect, or another doubt; inactive = no such curve, though single readings can be large; an effect the other way counts as inactive or inconclusive.

What do the screens show for `Cc1cc(=O)[nH]c2n[nH]c(-c3ccccc3)c12`?
Cycloheximide cs: 15*; Shiga toxin inh: 37; NS1 inh: 1%; LmPK inh: -2%; FBPA Giardia inh: -2%

Results for COc1cccc(C(=O)NNC(=O)c2cccnc2)c1 ?
Cycloheximide cs: 7; Shiga toxin inh: -7; NS1 inh: -1%; LmPK inh: 6%; FBPA Giardia inh: 10%

Results for O=C1/C(=C/c2ccco2)Oc2c1ccc(O)c2CN1CCCCC1 ?
Cycloheximide cs: -4; Shiga toxin inh: -13; NS1 inh: 14%; LmPK inh: 0%; FBPA Giardia inh: inconclusive

What do the screens show for `O=C(OCC(=O)N1CCc2ccccc2C1)c1cccnc1Cl`?
Cycloheximide cs: 36*; Shiga toxin inh: 114*; LmPK inh: 0%; FBPA Giardia inh: -4%

What do the screens show for `CSCC[C@H](NC(=O)[C@H](CCCNC(=N)N)NC(=O)[C@H](Cc1ccc(O)cc1)NC(=O)[C@@H]1CCCN1C(=O)CNC(=O)[C@H](CCC(=O)O)NC(=O)[C@H](CC(=O)O)NC(=O)[C@H](CCCCN)NC(=O)[C@H](CCCCN)NC(=O)[C@H](CCC(=O)O)NC(=O)[C@H](C)N)C(=O)N[C@@H](CCC(=O)O)C(=O)N[C@@H](Cc1cnc[nH]1)C(=O)N[C@@H](Cc1ccccc1)C(=O)N[C@@H](CCCNC(=N)N)C(=O)N[C@@H](Cc1c[nH]c2ccccc12)C(=O)NCC(=O)N[C@@H](CO)C(=O)N1CCC[C@H]1C(=O)N1CCC[C@H]1C(=O)N[C@@H](CCCCN)C(=O)N[C@@H](CC(=O)O)C(=O)O`?
Cycloheximide cs: 1; Shiga toxin inh: -12; FBPA Giardia inh: -1%

What do the screens show for `Cc1cc(C)c2nc(N3CCC(C(=O)NCc4ccccn4)CC3)sc2c1`?
Cycloheximide cs: 47*; Shiga toxin inh: 68; LmPK inh: -4%[11.5 µM]; FBPA Giardia inh: 1%

What do the screens show for `O=C(O/N=C1/CCCc2occc21)c1ccc(Cl)cc1Cl`?
Cycloheximide cs: 54*; Shiga toxin inh: 86*; NS1 inh: 3%; LmPK inh: -9%; FBPA Giardia inh: -8%

How did O=C(O)c1ccc(N/N=C/c2cn(Cc3ccccc3F)c3ccccc23)cc1 do in these assays?
Cycloheximide cs: 67*; Shiga toxin inh: 32; NS1 inh: 5%; LmPK inh: 5%; FBPA Giardia inh: -1%

What do the screens show for `N#C/C(=C\c1ccccc1)C(=O)Nc1nncs1`?
Cycloheximide cs: -1; Shiga toxin inh: -9; NS1 inh: 2%; LmPK inh: -13%; FBPA Giardia inh: 0%

How did O=C(NCc1cccs1)C1CC(c2ccc(F)cc2)=NO1 (stereo unspecified) do in these assays?
Cycloheximide cs: 28*; Shiga toxin inh: 49*; LmPK inh: 2%[11.5 µM]; FBPA Giardia inh: 6%

Results for CCC(=O)N1N=C(c2ccc(C)cc2)CC1c1ccco1 (stereo unspecified) ?
Cycloheximide cs: 10; Shiga toxin inh: 38; NS1 inh: -3%; LmPK inh: -4%; FBPA Giardia inh: -3%

How did Cc1cccc(-c2nnc(N)s2)c1 do in these assays?
Cycloheximide cs: 7; Shiga toxin inh: 21; NS1 inh: -11%; LmPK inh: 0%; FBPA Giardia inh: -4%

Results for O=C(Nc1ccc2c(c1)oc1ccccc12)C1CC1 ?
Cycloheximide cs: 46*; Shiga toxin inh: 95*; NS1 inh: -63%; LmPK inh: 0%; FBPA Giardia inh: 8%

Results for C=CCC1C=CC(OC(=O)OCC)C(COC(=O)OCC)O1 (stereo unspecified) ?
FBPA Giardia inh: 0%[12.9 µM]

What do the screens show for `Clc1ccc(OCc2nn[nH]n2)cc1`?
Cycloheximide cs: 1; Shiga toxin inh: -16; NS1 inh: 9%; LmPK inh: 4%; FBPA Giardia inh: inconclusive

How did Cc1ccc(NC(=O)Nc2cccs2)nc1 do in these assays?
Cycloheximide cs: 38*; Shiga toxin inh: 94*; NS1 inh: 8%; LmPK inh: 4%; FBPA Giardia inh: -3%

Results for CCN(CCO)C[C@H]1CCC[C@H]2CCCC[C@@H]21 ?
NS1 inh: -1%

How did O=C(c1ccc2c(c1)CCN2S(=O)(=O)c1ccccc1)N1CCN(c2ccccc2F)CC1 do in these assays?
Cycloheximide cs: -3; Shiga toxin inh: -5; NS1 inh: 6%; LmPK inh: 1%

Results for Cc1ccc(NC(=O)c2nsc(Cl)c2Cl)cc1 ?
Cycloheximide cs: 56*; Shiga toxin inh: 70*; NS1 inh: -4%; LmPK inh: -11%; FBPA Giardia inh: -1%

How did Cn1cccc1C(=O)N1CCC[C@@]2(CCN(c3ccccc3)C2)C1 do in these assays?
FBPA Giardia inh: -9%

Results for O=C(Nc1ccncc1)c1cccc(F)c1 ?
Cycloheximide cs: -1; Shiga toxin inh: 1; NS1 inh: 0%; LmPK inh: -17%; FBPA Giardia inh: 2%

Results for Brc1c(CSc2nnc(-c3ccco3)o2)nc2ccccn12 ?
Cycloheximide cs: 22*; Shiga toxin inh: 56; NS1 inh: -129%; LmPK inh: 13%; FBPA Giardia inh: -15%

What do the screens show for `CCC(=NCc1cccnc1)c1c(O)n(Cc2ccccc2)c(=O)[nH]c1=O`?
Cycloheximide cs: 1; Shiga toxin inh: -10; NS1 inh: -51%; LmPK inh: -3%; FBPA Giardia inh: -2%

Results for COc1cc(OC)cc(-c2nnc(SCC(=O)N(C(C)C)C(C)C)o2)c1 ?
Cycloheximide cs: -2; Shiga toxin inh: -4; NS1 inh: -7%; LmPK inh: 4%; FBPA Giardia inh: 12%

What do the screens show for `CCc1ccc2oc(C(=O)Nc3nonc3C)c(C)c2c1`?
Cycloheximide cs: 36*; Shiga toxin inh: 106*; NS1 inh: -15%; LmPK inh: -5%

How did CCCn1c(C)cc(C(=O)CN2C(=O)c3cccc(N)c3C2=O)c1C do in these assays?
Cycloheximide cs: 17*; Shiga toxin inh: 14; NS1 inh: 3%; LmPK inh: 3%; FBPA Giardia inh: -1%

Results for CC(=O)Nc1cccc(Oc2nc(-c3ccccn3)nc3ccccc23)c1 ?
Cycloheximide cs: 15*; Shiga toxin inh: 36; NS1 inh: -2%; LmPK inh: 0%; FBPA Giardia inh: -8%

How did O=S1(=O)NC(C2CC2c2ccccc2)CCO1 (stereo unspecified) do in these assays?
Cycloheximide cs: -3; Shiga toxin inh: -7; NS1 inh: 25%; LmPK inh: 7%; FBPA Giardia inh: -3%

Results for CCc1ccc(NC2=NCC(c3ccccc3)S2)cc1 (stereo unspecified) ?
Cycloheximide cs: 58*; Shiga toxin inh: 82*; LmPK inh: 0%; FBPA Giardia inh: -3%

Results for COC(=O)c1cc2sccc2n1CC(=O)N1CCCc2ccccc21 ?
Cycloheximide cs: -1; Shiga toxin inh: 25; NS1 inh: -12%; LmPK inh: 3%; FBPA Giardia inh: -13%

What do the screens show for `Cc1cc(N)c(NC2=CC(=O)CC(C)(C)C2)cc1C`?
Cycloheximide cs: 62*; Shiga toxin inh: 91*; NS1 inh: inconclusive; LmPK inh: 1%; FBPA Giardia inh: 1%

What do the screens show for `N/C(=N\OC(=O)c1ccc(Cl)cc1)c1ccccn1`?
Cycloheximide cs: 7; Shiga toxin inh: 33; NS1 inh: -161%; LmPK inh: 5µM*; FBPA Giardia inh: 1%

How did CCC(=O)Nc1cccc(NC(=S)NC(=O)c2cccc(C)c2)c1 do in these assays?
Cycloheximide cs: 60*; Shiga toxin inh: 114*; NS1 inh: -12%; LmPK inh: -7%; FBPA Giardia inh: -20%

High-throughput results deposited in PubChem BioAssay by National Center for Advancing Translational Sciences (NCATS).
